The values that follow come from ChEMBL document CHEMBL4513216, “Probing the Open Global Health Chemical Diversity Library for Multistage-Active Starting Points for Next-Generation Antimalarials” (ACS Infect Dis, 2020).

SMILES strings stand for the structures. The whole screen tested about 65,000 compounds, of which about 2,100 (3.2%) showed an effect of 50% or more. The median lay at about -52%. Shown is part of a subset that was picked to be rich in strong results.

The subject of this assay is Plasmodium falciparum. Put plainly: Screen against P. falciparum Asexual Blood Stage (ABS), at 5uM. It counts as functional, Dd2. To be noted: tested at 5 uM.
In the case of `O=C(NCc1ccccn1)[C@@]12CCO[C@@H]1CCN(Cc1ccccn1)C2`, the INHIBITION is given as -75.4%. Next, `CCC(CO)NCc1ccc(-c2ccccc2F)o1` (stereo not given): -35.5%.

On to `Cc1nc(C)n(CC2CCCN2CCCOc2ccc(C#N)cc2)n1` (stereo not given), for which the INHIBITION is reported as -33.2%.

`Cc1ccccc1N1CCN(c2nc(N(C)C)nc3c2CCNC3)CC1`: the INHIBITION is 39.1%. The value for `CCOc1ncccc1CNc1nnc(C)c(C)c1C#N` was 60%; that for `CCN1C[C@H]2[C@@H](C1)N(S(=O)(=O)c1ccccc1F)CC[C@H]2OC` was 48.5%; that for `Cc1cc(N2CCCC(O)(CN(C)C)CC2)nc(-c2ccccc2)n1` (stereo not given) was 57.4%. Next, `COc1ccccc1OCCN1CCCCC1Cn1cncn1` (stereo not given): -9.63%; `CS(=O)(=O)N1CC[C@H]2O[C@H](C(=O)NCCc3ccccn3)CC[C@H]21`: -48.2%; `O=S(=O)(Cc1ccccc1CN1CC[C@H](CO)[C@H](O)C1)c1ccccc1`: 16.9%. Next, `Cc1cn2c(n1)CCC(NC(=O)CCCOCc1ccccc1)C2` (stereo not given): -45.8%; `CC(C)(O)CN1CCN(C(=O)c2ccc(Cl)c3cccnc23)CC1`: -2.98%; `O=C(CCC1CCCN(C(=O)CCc2ccc(F)c(F)c2)C1)NC1CC1` (stereo not given): -157%. As to `Cc1cc(C)c(CCNC(=O)CN2CCCN(C(N)=O)CC2)c(C)c1`, the INHIBITION is recorded as -67.4%. The value for `COCCN1CCN(C(=O)N2CCCC2)Cc2ccc(C)nc21` was -114%. Next, `Cn1cnc2c1CCN(Cc1csc(-c3ccccc3F)n1)C2`: -58%; `NCC1CCCCN1C(=O)Cc1ccc(F)c(F)c1` (stereo not given): 9.77%. The value for `Cc1cc(CN2CCCC2Cn2cncn2)no1` (stereo not given) was -174%; that for `Cn1nc(CN2CCCC2)c2c1CN(CC1CC1)CC2` was -16.8%; that for `CC(=O)N1CCC2(CC1)CN(C(=O)c1cccnc1)c1ccc(F)cc12` was -31.7%.

Regarding `COc1cccc(CN2C[C@@H]3COC[C@]3(COc3cccnc3)C2)c1`, the INHIBITION is 16.9%. Next, `Cc1nc2cc(CNC(=O)C3CC(=O)N(C4CCCC4)C3)ccc2n1C` (stereo not given): -135%; `CCC1=N[C@@]2(CC[C@@H]3CN(C(=O)NCc4ccccc4C)C[C@@H]32)C(=O)N1`: -16%; `CN(C)C[C@H]1OC[C@@H]2CCN(S(=O)(=O)c3ccc(F)cc3)C[C@@H]21`: 50.5%. Next, `CCC(CNC1CCN(C(C)=O)CC1)Oc1ccccc1Cl` (stereo not given): 48.8%; `Cc1nc(CNCC2CCCN2c2cccnn2)cs1` (stereo not given): -34.2%. Next, `CC(C)(C)OC(=O)NC1CCCN(Cc2cccs2)C1` (stereo not given): 25.8%; `CN(C)C1CCCN(Cc2cccc(Cn3cccn3)c2)CC1` (stereo not given): 34%. `c1cnn(Cc2cnc3n2CCN(CC2CCCCC2)C3)c1`: the INHIBITION is recorded as 4.97%. `c1ccc2oc(CN3CCCC3c3noc(C4CC4)n3)nc2c1` (stereo not given): the INHIBITION was 54.4%. The value for `Clc1ccc(CN2CCCCC2Cn2cncn2)c2ncccc12` (stereo not given) was 17.8%; that for `Cc1nnc2ccc(N3CCC(C(=O)Nc4nccs4)CC3)nn12` was -16.3%; that for `Cc1ccc(CNCc2ccc(N3CCC(CO)CC3)nc2)c(C)c1` was -47.4%.

Consider `Cc1ccc(CN(CCN(C)C)Cc2nc3ccccc3[nH]2)s1`, for which the INHIBITION turned out to be 61.2%.

As for `Cc1ccc(C(=O)NCCCNc2ccc(C(F)(F)F)cn2)cc1`, the INHIBITION is listed as 35.4%. Turning to `CC(C)Nc1nc2c(cc1C(=O)NCC1CC1)CCN(CC1CC1)CC2`, the INHIBITION is given as -7.32%.

With `CO[C@H]1CN(C(=O)OC(C)(C)C)CC1NCc1ccoc1` (stereo not given in full), the INHIBITION is reported as -73.1%. With `CC(=O)N1CCC(NC(=O)N(C)Cc2c(C)noc2C)CC1`, the INHIBITION is 51.4%. As for `CCC1CN(CC(=O)NCCN2CCCC2)c2ccccc2S1` (stereo not given), the INHIBITION is given as 63.8%. Regarding `COc1ccc(F)c(-c2cc(C)nc(N)n2)c1`, the INHIBITION is listed as -23.9%. Turning to `Cc1cc(CCC(=O)NCc2ncc[nH]2)ccc1Br`, the INHIBITION is on record as -116%. Next, `COc1cc(CNC2CCN(c3ccccc3)C2)cc(OC)c1OC` (stereo not given): 64.6%; `Nc1nccnc1CC1CCCN(Cc2ccnc3ccccc23)C1` (stereo not given): -53.7%.

As for `CCC[C@@H]1CN(Cc2cc3c(cc2OC)OCCO3)C[C@H]1C(=O)O`, the INHIBITION was -28.5%. Next, `CNS(=O)(=O)c1cccc(C(C)NCc2cccc(O)c2)c1` (stereo not given): 3.69%; `CCC(CN1CCCC1)NC(=O)Cc1c(C)[nH]c2cc(C)cc(C)c12` (stereo not given): 61.6%. Next, `Cc1ccc(NC2CCN(C(=O)c3c(C)noc3C)CC2)nn1`: -103%; `COCCNc1nnc(S(=O)(=O)CCC(C)(C)C#N)s1`: -77.6%; `c1ccc(CC2CCN(Cc3ccnc(-c4cccnc4)n3)CC2)cc1`: -20%. The value for `COc1ccc(CN2C[C@@H]3OCCN(CC4CCCO4)[C@@H]3C2)cc1` (stereo not given in full) was -115%; that for `Cc1noc(CN2C[C@@H]3CC[C@H]2CN(C2Cc4ccccc4C2)C3)n1` was 3.93%; that for `Cc1cc(C)n(CC2CCCN2C(=O)c2ccc3c(c2)COC3)n1` (stereo not given) was -101%.

In the case of `O=C(CC1CC1)N1CC[C@H]2[C@@H]1CCC(=O)N2c1cccnc1`, the INHIBITION is -27.5%. Next, `CC(=O)NCc1nnc2n1CCN(Cc1cccs1)C2`: -56.1%; `Cc1nc(C)n(CC2CCCN2Cc2nnc(-c3ccco3)o2)n1` (stereo not given): -53.7%. Next, `CC(C)c1ncc2c(n1)CN(CC(=O)Nc1ccc(Cl)cn1)CC2`: -65.1%; `COc1ccc(CN2CCc3ncnc(C4CC4)c3CC2)cc1`: -30.4%; `COc1ccc(CN2CCc3ncnc(OC(C)C)c3CC2)cc1`: 63.6%.

Regarding `CCN(CC)Cc1cn2c(n1)CN(C1CCOC1)CC2` (stereo not given), the INHIBITION is -107%.

For the compound `CCc1nnc(CN2CCC(N3CCN(CC)C3=O)CC2)o1`, the INHIBITION worked out at -39.7%. On to `CN(Cc1cccs1)C(=O)CN1CCOC(Cn2cncn2)C1` (stereo not given), for which the INHIBITION is -56%. The value for `Cc1occc1C(=O)N1C[C@@H]2CCCO[C@@H]2[C@H](NC(=O)CC2CC2)C1` was -27.2%; that for `O[C@H]1CC[C@@H](Cc2cc(-c3ccccn3)on2)O[C@@H]1CNCC1CC1` was -70.3%; that for `CCC(CNC(=O)c1cncc(Br)c1)N1CCc2ccccc2C1` (stereo not given) was 66.9%. The value for `Cc1cccc(CN2CCC3(CCCN(C(=O)N(C)C)C3)C2=O)n1` (stereo not given) was -86.4%.
